# Assay outcomes from PubChem.
# Rows were chosen to be rich in hits. Some 1.5% of all compounds tested hit in one or more screens of this group.
# eIF4E 4G PPI = eIF4E/eIF4G interaction inhibition in translation initiation | P63073+Q04637 | TR-FRET eIF4E-eIF4GI(517-606) binding, 2 h | inhibition, % at 21.7 µM | 220,000 tested, 0.37% active;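 active = inhibition above about 30%, limit read from the data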;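 note: 0% = full FRET control wells and 100% = background wells lacking eIF4GI fragment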
# PABP FP inh = blocks human PABP binding to poly(A) RNA; P11940; fluorescence polarization; calls only at 35 µM; 290,000 tested, 1% active; AID 2014;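 note: calls also rest on retests at 20 µM and on dose response follow-up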
# Target sequence (P11940 whole entry, looked up): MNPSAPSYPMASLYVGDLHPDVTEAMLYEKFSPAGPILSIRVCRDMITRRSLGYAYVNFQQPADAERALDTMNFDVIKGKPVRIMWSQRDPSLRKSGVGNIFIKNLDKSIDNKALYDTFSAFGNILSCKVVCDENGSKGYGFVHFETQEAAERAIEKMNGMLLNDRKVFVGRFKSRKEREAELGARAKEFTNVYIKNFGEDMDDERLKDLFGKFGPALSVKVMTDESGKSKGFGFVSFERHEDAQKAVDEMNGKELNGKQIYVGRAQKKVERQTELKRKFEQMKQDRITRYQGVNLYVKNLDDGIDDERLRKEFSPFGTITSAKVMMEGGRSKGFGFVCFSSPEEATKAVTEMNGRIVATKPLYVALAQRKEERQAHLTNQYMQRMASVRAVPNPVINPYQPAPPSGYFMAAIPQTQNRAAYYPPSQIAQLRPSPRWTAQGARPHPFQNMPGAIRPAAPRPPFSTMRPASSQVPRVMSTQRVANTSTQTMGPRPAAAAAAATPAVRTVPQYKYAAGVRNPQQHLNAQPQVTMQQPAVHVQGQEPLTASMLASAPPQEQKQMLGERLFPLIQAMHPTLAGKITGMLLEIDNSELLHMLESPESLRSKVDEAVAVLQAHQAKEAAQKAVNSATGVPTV
# eIF4H inh = inhibitors of RNA binding by human eIF4H; eIF4H fluorescence polarization binding assay; inhibition, % at 35 µM; Q15056; 290,000 tested, 0.94% active;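 note: calls also rest on retests at 20 µM and on dose response follow-up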
# MLLE-PAM2 inh = inhibitors of microRNA-mediated deadenylation, human PABP1 MLLE binding; GST-MLLE / FITC-PAM2 fluorescence polarization; P11940; inhibition, % at 20 µM; 360,000 tested, 0.36% active; in the data active = inhibition above about 35%, passing the limit was not always enough;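 note: plate controls were DMSO wells with GST-MLLE for no effect and wells lacking GST-MLLE protein for full effect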
# An asterisk follows results filed as active; i = inactive; ? = inconclusive; . = no result shown; + = active, no number; ! = a repeat was not active; [ ] = dose if it differs, or a comment. Unless noted, the rule behind the calls is not given here.
SMILES,eIF4E 4G PPI,PABP FP inh,eIF4H inh,MLLE-PAM2 inh
Cc1ccc(NC(=O)/C(=C\c2ccc([N+](=O)[O-])cc2)NC(=O)c2ccccc2)cc1,-7.4,i,-9.9,-10.2
COc1ccc2nc(N3CCCCC3)c(C#N)cc2c1,0.7,i,15.2,40.5*
CCOC(=O)c1cnn(C(=O)c2ccccc2)c1N,45.4*[fluorescence artefact?],i,-12.5,-10.7
CN1OC[C@@H]2C(=O)N3CCc4c([nH]c5ccccc45)[C@@H]3C[C@@H]21,.,.,.,-8.9
CCOc1ccc(NC(=O)CCS(=O)(=O)c2ccc(Br)cc2)cc1,.,i,76.1*,7.4
O=C1c2ccc(-c3ccc4c(c3)C(=O)N(CCCO)C4=O)cc2C(=O)N1CCCO,1.5,i,3.8,-1.7
Nc1c(C(=O)O)ccc2c1C(=O)c1ccccc1C2=O,0.4,i,3.7,13.2
N=C1S/C(=C\c2ccc(-c3ccccc3C(=O)O)o2)C(=O)N1c1ccc2c(c1)OCO2,8.1,+,87.3*,-72.4
Nc1nc(N=Nc2ccc(O)cc2)cc(=O)[nH]1,.,.,.,51.6*
O=S(=O)(c1ccc2ccccc2c1)N1CCOCC1,.,i,-3.7,4.3
Cc1ccc(S(=O)(=O)c2cc3c(=O)n4ccccc4nc3n(Cc3ccco3)c2=N)cc1,14.9,+,78.3*,-13.6
Cc1cccc(C)c1-n1nnnc1C(c1ccnc2ccccc12)N1CCN(C/C=C/c2ccccc2)CC1 (configuration not stated),.,.,.,-5.8
CC(C)(C)OC(=O)N[C@@H](Cc1ccccc1)C(=O)N1CCC(C(=O)NCC(=O)O)CC1,.,i,-6.5,4.8
O=C(NC(=S)Nc1ccc(C(=O)N2CCOCC2)cc1)c1ccc([N+](=O)[O-])cc1,9.0,i,0.4,43.7*
O=C(c1ccc2c3c(cccc13)CC2)C1CCCN(C(=O)c2ccc[n+]([O-])c2)C1 (configuration not stated),5.9,i,5.0,-7.0
CN1C2C=CC(=O)C1C1C(=O)N(c3ccccc3)C(=O)C12 (configuration not stated),.,.,.,9.9
NCCCCC(N)c1cn([C@@H](CCC(=O)O)C(=O)N2CCNCC2)nn1 (some centres not stated),.,.,.,-8.8
Oc1cccc(/C=N/NC(=S)Nc2cccnc2)c1O,5.0,i,67.4,25.0
O=C(CCS(=O)(=O)c1ccc(Cl)cc1)Nc1ccccc1Br,.,i,-10.6,7.4
O=C(O)c1ccc2c(c1)[C@@H]1C=CC[C@@H]1[C@H](c1ccccn1)N2,.,.,.,42.1*
COc1cccc(OC)c1C(=O)NC(=S)Nc1cc(-c2nc3ccccc3[nH]2)ccc1Cl,0.4,i,+,16.4
O=[N+]([O-])c1cccc(NC(=S)Nc2nc(-c3ccccc3Cl)cs2)c1,.,i,13.6,42.4*
c1ccc2c3c([nH]c2c1)C1(CCCCC1)NCC3,0.0,i,2.0,3.8
CN(C)c1ccc(N/C=C/C(=O)c2ccc(F)cc2)cc1,-13.3,+,46.6*,-69.5
O=C(Nc1ccc2ncccc2c1)c1ccccc1,.,.,.,-109.6
SMILES,eIF4E 4G PPI,PABP FP inh,eIF4H inh,MLLE-PAM2 inh
CSCC(C)N1CCC(Oc2cccc(C(=O)NCc3ccccn3)c2)CC1 (configuration not stated),.,i,60.1,43.3*
CC(=O)Nc1ccc(N2C(=O)CSC2c2ccc(F)cc2)cc1 (configuration not stated),-10.8,+,97.8*,5.5
CCC(C)Cn1c(C(C)O)nc2ccccc21 (configuration not stated),-2.8,i,+,-4.3
Cc1cccc(NC(=O)CN2C(=O)N/C(=C/c3ccc(-c4cccc(C(=O)O)c4C)o3)C2=O)c1,-3.1,i,12.0,8.2
CNc1cncc(-c2cccc(C(=O)NCCN(C)C)c2)n1,.,.,.,-1.8
CCN(CC)c1ccc(/C=C(\C#N)c2ccccn2)cc1,-2.4,i,54.3,-139.9
COc1ccc(C(=O)NC(=S)Nc2ccc(NC(=O)c3ccco3)cc2)cc1[N+](=O)[O-],0.6,i,1.5,34.5
CC1=NNC(=O)C1Oc1ccccc1 (configuration not stated),2.2,i,21.5,3.2
CCOc1ccccc1-c1nc(-c2ccc(NC(=O)Cc3ccccc3OC)cc2)no1,4.1,+,53.7*,-13.1
COc1cc2oc(=O)cc(CN3CCCCCCC3)c2cc1Cl,.,.,.,-20.2
CCNC(=O)C1CCCN(C(=O)c2c(-c3ccccc3)noc2C)CC1 (configuration not stated),.,.,.,-0.2
COc1ccccc1NCCC(=O)OCC(=O)NCc1ccco1,8.7,+,95.7*,-4.0
O=C(COC(=O)c1ccccc1NC(=O)c1ccco1)Nc1ncc(Cl)cc1Cl,-16.9,i,2.1,-15.7
O=C(CSc1nnc(-c2ccccc2)c(-c2ccccc2)n1)NCc1ccco1,3.7,i,3.2,10.2
CCCCNC(=O)C1(C)CCCCN1C(=O)c1cc(C)n(C(C)(C)C)n1 (configuration not stated),.,.,.,-4.1
COC(=O)c1[nH]c2c(c1C)C(=O)CCC2,5.4,i,-2.3,2.3
NCCN1C(=O)c2ccccc2C1(O)c1ccc(Cl)cc1 (configuration not stated),.,.,.,1.3
O=C(N/N=C/c1ccc(O)c(O)c1O)/C(=C/c1ccc([N+](=O)[O-])cc1)NC(=O)c1ccccc1,21.7,+,104.9*,37.0
COc1cccc(NC(C)C(=O)N2CC(C)OC(C)C2)c1 (configuration not stated),-0.9,i,15.0,13.6
COc1cc2cc(/C=C/C(=O)c3ccco3)c(Cl)nc2cc1OC,2.0,+,76.6*,-34.6
CNc1ccc(Br)cc(C(=O)/C=C/c2cccc(OC)c2)c1=O,-2.2,+,80.5*,-63.3
CCC1CCCCN1CCNS(=O)(=O)c1ccc2c(c1)oc(=O)n2C (configuration not stated),-2.8,i,-1.3,-12.3
CCCCC(=O)N(C)c1c(C)nc2ccc(C(=O)N3CCN(S(=O)(=O)CC)CC3)cn12,.,.,.,-0.5
CCN(CC)c1ccc(NC2=C(Cl)C(=O)c3ccccc3C2=O)cc1,19.4,i,-4.0,44.8*
COc1ccc2c(c1)c1nc3ccccc3nc1n2Cc1ccc(OC(C)C)c(OC)c1,3.4,+,78.4*,-5.9
SMILES,eIF4E 4G PPI,PABP FP inh,eIF4H inh,MLLE-PAM2 inh
N#CC1=C(N)NC(=S)C(C(N)=O)C1c1ccccc1F (configuration not stated),2.1,i,-0.5,46.3*
COc1cc2c(cc1OC)CN(C(=O)COc1ccccc1C#N)CC2,.,i,-15.7,7.1
c1ccc2[nH]c(-c3ccnc4ccccc34)nc2c1,49.1*![fluorescence artefact?],i,2.5,12.6
CCN1CCc2c(sc(NC(=S)NC(=O)c3ccco3)c2C(N)=O)C1,1.5,+,85.3*,-45.9
S=C(c1ccc(N2CCOCC2)cc1)N1CCOCC1,8.3,i,5.0,37.9*
CC1(C)CC(=O)C2=C(C1)NC(SCC(N)=O)=C(C#N)C21CCCCC1,-4.2,i,2.5,36.5*
CC1=C(C(=O)N2CCOCC2)CC(CC(=O)NCc2ccco2)C(=O)N1Cc1ccccc1 (configuration not stated),.,.,.,21.7
CC1(C(=O)NS(=O)(=O)c2ccccc2Cl)CCN1C(=O)CCc1cccs1 (configuration not stated),.,.,.,22.1
CC(=O)Nc1ccc(C2=NNC(=NCC3CCCO3)SC2)cc1 (configuration not stated),2.8,i,-4.4,-22.4
CN(C)Cc1c(O)c(Cl)cc2c3c(c(=O)oc12)CCCC3,4.9,+,64.0*,10.4
O=C1CSC(=S)N1N=Cc1ccccc1O,.,.,.,20.2
COc1ccc(OCC(O)CNC(=O)Nc2ccc(C(C)(C)C)cc2)cc1 (configuration not stated),0.4,i,-10.2,13.3
NC(=O)CC(NC(=O)Cc1ccc(Cl)cc1)c1ccc(NCCCN2CCCC2=O)c([N+](=O)[O-])c1 (configuration not stated),.,i,69.0*,-7.4
